Test results as given in PubChem BioAssay (Tox21).
Several values for one entry are separate records, joined by “and”; a condition that tells them apart may be missing. Equal values may be shown once. Inconclusive results are not listed. Where a call stands in place of a potency, no number is given. More than one record can exist for a structure, and the calls need not agree. Activity calls are given as the source filed them. Calls follow the shape of the dose curve; as a rule, active = well fitted cell-killing curve with a large enough effect in the repeat runs; inconclusive = weak or mixed curves; inactive = flat fitted curve, though single readings scatter.

Assay: qHTS RealTime-Glo MT Cell Viability Assay in HepG2 cells - 16 hour (AID 1224885); also: nearly all actives have a fitted effect of over 50% in size
Details: RealTime-Glo luminescence; series mostly up to 76.8 µM
Excerpt: U.S. Tox21 Program National Center for Advancing Translational Sciences [NCATS] NIH Chemical Genomics Center [NCGC] U.S. Environmental Protection Agency [EPA] National Institutes of Environmental Health Sciences [NIEHS] National Toxicology Program [NTP] U.S. Food and Drug Administration [FDA] Tox21 Assay Overview: Measure of cell viability is critical in the cell-base assay. Analysis of cell viability is necessary for the characterization of cell responses to cytotoxic drugs and environmental stress. A RealTime-Glo MT Cell Viability Assay to monitor cell viability in real time of continues cell culture during 40 hours of compound treatment was used to screen Tox21 10K library compounds in HepG2 cells. The RealTime-Glo MT Cell Viability Assay is a nonlytic, homogeneous, bioluminescent method to measure cell viability in real time using a simple, plate-based method. The assay involves adding NanoLuc luciferase and a cell-permeant prosubstrate to cells in culture. Viable cells reduce the proprietary prosubstrate to generate a substrate for NanoLuc luciferase. This substrate diffuses from cells into the surrounding culture medium, where it is rapidly used by the NanoLuc Enzyme to produce a luminescent signal. The signal correlates with the number of viable cells, making the assay well suited for cytotoxicity studies.
Tox21 Assay Protocol Summary: The mixture of HepG2 cell suspension and reagents were dispensed at 600cells/6 ul/well in 1536-well tissue culture treated black solid bottom plates using a Multidrop dispenser. After the assay plates were incubated at a 37 C/5% CO2 incubator for 5 hours, 23 nL of compounds dissolved in DMSO, positive and negative controls was transferred to the assay plate by a pintool work station. The plates were incubated at 37 C for 40 hours. The luminescence intensity were measured at 0h, 8h, 16h, 24h, 32h and 40h time points using ViewLux plate reader during compound treatment.
Potency is read from the fitted curve at half-maximal effect.

| SMILES | Potency |
| --- | --- |
| CC(C)OC(=S)S | inactive |
| CSCCCN=C=S | inactive |
| CC1(C)[C@H](C(=O)O[C@H](C#N)c2cccc(Oc3ccccc3)c2)[C@@H]1/C=C(\Cl)C(F)(F)F | inactive |
| Cc1c(Cl)c(=O)oc2cc(OP(=O)(OCCCl)OCCCl)ccc12 | inactive |
| C[C@@H](Oc1ccc(Cl)cc1Cl)C(=O)O | inactive |
| Oc1ccccc1Br | inactive |
| CCOP(=S)(OCC)SCS(=O)(=O)C(C)(C)C | inactive |
| [CH3][Hg][Cl] | 10.9 µM (active) |
| N#CCc1ccc(Cl)cc1 | inactive |
| ClC1=C(Cl)[C@]2(Cl)[C@@H]3[C@@H]4C[C@@H]([C@H]5O[C@@H]45)[C@@H]3[C@@]1(Cl)C2(Cl)Cl | 43.6 µM (active) |
| Oc1cccc(-c2ccccc2)c1 | inactive |
| OC(c1ccc(Cl)cc1)(c1ccc(Cl)cc1)C(Cl)(Cl)Cl | inactive |
| CCS(=O)(=O)c1cccnc1S(=O)(=O)NC(=O)Nc1nc(OC)cc(OC)n1 | inactive |
| COP(N)(=S)OC | inactive |
| Nc1ccc(Cc2ccc(N)c(Cl)c2)cc1Cl | inactive |
| C[C@@H]1O[C@@H](O[C@@H]2C=C3CC[C@@H]4[C@H](CC[C@]5(C)[C@@H](c6ccc(=O)oc6)CC[C@]45O)[C@@]3(C)CC2)[C@H](O)[C@H](O)[C@H]1O | inactive |
| COC(=O)N(C(=O)N1COC2(C(=O)OC)Cc3cc(Cl)ccc3C2=N1)c1ccc(OC(F)(F)F)cc1 (stereo not given) | inactive |
| CC(C)C(=O)Cl | inactive |
| N#CNC#N | inactive |
| CCCCCCCCCCCCCN1CC(C)OC(C)C1 (stereo not given) | inactive |

| SMILES | Potency |
| --- | --- |
| N#CCCO | inactive |
| CN(C)CCc1c[nH]c2cccc(O)c12 | inactive |
| COc1ccc(OC)c(C=O)c1 | inactive |
| c1ccc2c(c1)OCC(C1=NCCN1)O2 (stereo not given) | inactive |
| SCc1ccco1 | inactive |
| CC(C)Oc1cccc(NC(=O)c2ccccc2C(F)(F)F)c1 | inactive |
| CC(O)C#N (stereo not given) | inactive |
| CCOC(=O)c1ccccc1S(=O)(=O)NC(=O)Nc1nc(Cl)cc(OC)n1 | inactive |
| CCC(C)c1cc(C(C)(C)C)cc(-n2nc3ccccc3n2)c1O (stereo not given) | inactive |
| OC(Cc1ccccc1Cl)(Cn1cncn1)C1(Cl)CC1 (stereo not given) | inactive |
| Clc1ccc(-c2ccccc2)cc1 | inactive |
| CCCCCCCCCCCCCCCC[N+](C)(C)C | inactive and 54.9 µM (active) and 23.9 µM (active) |
| Cc1ccc(OP(=O)(Oc2ccccc2)Oc2ccccc2)cc1 | inactive |
| CNC(C)Cc1ccc2c(c1)OCO2 (stereo not given) | inactive |
| [Cl][Sb]([Cl])[Cl] | inactive |
| C[C@]12CC[C@H](O)C[C@H]1CC[C@@H]1[C@@H]2C[C@@H](O)[C@]2(C)[C@@H](C3=CC(=O)OC3)CC[C@]12O | inactive |
| C[C@]12Cc3nonc3C[C@@H]1CC[C@@H]1[C@@H]2CC[C@@]2(C)[C@H]1CC[C@]2(C)O | inactive |
| N#CCCSCCC#N | inactive |
| Cc1cc(C)cc(OP(=O)(Oc2cc(C)cc(C)c2)Oc2cc(C)cc(C)c2)c1 | inactive |
| BrC(Br)Br | inactive |
